Experimental data reported in PubChem BioAssay.
“And” between values parts separate entries of the source, which are not always exact repeats. Equal entries are not always repeated. A structure can be active in one record and inactive in another. The source made the active and inactive calls.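 Rule for the calls, unless noted: active = inhibition at or above 50% relative to wild type and mutant plate controls; inactive = inhibition below 50%.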

Key:
[1] = inhibitors of TNFa-induced NFkB p65 translocation, primary screen, imaging, HUVEC, MLSMR starter and 10KST1 sets (AID 438;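 active = inhibition above 20% together with a positive visual image hit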;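 note: compound added about 3h40 before a 20 min TNFalpha stimulation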;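 for inhibition: signal is the nuclear over cytoplasmic p65 intensity ratio per well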); details: HUVEC TNFa-induced p65 nuclear translocation; cell count: measured here: nuclei count (cytotoxicity indicator), at 2.08 µM; inhibition: at 2 µM, stronger effect = higher value, 0% TNFa-plus-vehicle, 100% no-TNFa wells
[2] = reduction of polyQ htt aggregates in cells – imaging, exon1htt(103Q)mCFP cells, high-content imaging, primary screen (AID 483;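 active = visual image review flags a hit and inhibition of aggregation exceeds 20%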;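 note: compound exposure lasted 3 days before fixation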;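 for nuclei count: percent of the per-plate median nuclei count of sample wells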); details: exon1htt(103Q)mCFP cell line, aggregate imaging, at 2 µM; inhibition of aggregation: stronger effect = higher value; nuclei count: measured here: cell count, toxicity
[3] = endothelial E-selectin expression blockers – imaging, HUVEC, immunofluorescence, MLSMR starter and 10KST1 sets, primary screen (AID 487;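 active = visually confirmed hit in the image check and inhibition above 20%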;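 for inhibition: signal is fraction of cell area covered by stained E-selectin grains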;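 for nuclei count: 100% = median nuclei count of all wells on the same plate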); details: HUVEC TNFalpha-induced E-selectin immunofluorescence imaging, at 2 µM; inhibition: stronger effect = higher value; nuclei count: measured here: cell number, toxicity
[4] = Primary imaging screen for DUSP6 inhibitors that restore phospho-Erk in transfected HeLa cells, chemical complementation (AID 609;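 active = compounds giving at least 50% inhibition in the cell-based MKP-3 phosphatase rescue imaging test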;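 for inhibition: phospho-Erk level distribution per well compared with pooled transfected vehicle control wells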); details: HeLa MKP-3 transfected, phospho-Erk imaging KS statistic, at 10 µM, cells stimulated with TPA for 15 min
[5] = target: Dual specificity protein phosphatase 6 (Homo sapiens) (UniProt Q16828); assay: as above; details: HeLa MKP-3 transfected, phospho-Erk imaging KS statistic; at 10 µM; stronger effect = higher value; cells stimulated with TPA for 15 min
[6] = target: Voltage-gated potassium channel subunit beta-2 (Rattus norvegicus) (UniProt P62483); assay: inhibitors of rat Kvbeta2 reductase activity – biochemical, NADPH fluorescence, primary screen (AID 622;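 active = fluorescence slope higher than the sample average by over 3 SD, cut at about -0.22 in these data, passing the limit was not always enough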;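 note: slope of raw intensity against log time taken from 70 to 1610 s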); details: recombinant KvBeta, 4-cyanobenzaldehyde reduction, at 10 µM, stronger effect = higher value
[7] = target: Voltage-gated potassium channel subunit beta-2 (Rattus norvegicus) (UniProt P62483); assay: enhancers of rat Kvbeta2 NADPH turnover – biochemical, NADPH fluorescence, primary screen (AID 623;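 active = NADPH fluorescence slope more negative than the mean of all samples by about 3 SD, 99.7% confidence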;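 note: fluorescence intensity change per second fitted from 20 to 320 s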); details: Recombinant KvBeta, NADPH fluorescence decrease slope, 10 min; at 10 µM; stronger effect = lower value
[8] = target: Alpha-2C adrenergic receptor (Homo sapiens) (UniProt P18825); assay: compounds altering alpha2C-coupled GIRK flux – cell-based, HEK293 alpha2C/GIRK1/2, thallium flux, primary screen (AID 624;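 active = fluorescence slope after compound addition differing from the mean of all screened samples at 99.7% confidence, in either direction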;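 note: slope of fluorescence ratio to pre-addition baseline per second over 15 to 24 s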); details: thallium flux BTC fluorescence, at 10 µM, actives lie on both sides
[9] = inhibitors of larval lipid processing in zebrafish, primary screen, whole organism, PED6 fluorescence, gall bladder and intestine (AID 686;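 active = a full or partial loss of lipid-probe fluorescence in the fish gall bladder, intestine or both, judged by eye; inactive = no fluorescence loss, or compound toxic to the fish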;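 note: larvae 5 to 7 days old with five fish per well; signal comes from phospholipase A2 cleavage of quenched PED6 carried via bile; overnight exposure to compound and PED6 before scoring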); details: Zebrafish larvae PED6 lipid processing, fluorescence scoring; screened at 20 µM (by protocol)
[10] = loss of swimming-algae plug formation – whole organism, Chlamydomonas reinhardtii, WT vs cilia-less mutant, absorbance, 96-well, primary screen (AID 463189); details: Chlamydomonas reinhardtii gravitaxis, OD600 absorbance, 2 days; at 10 µM; stronger effect = higher value;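 note: 0% = wild type cc124 cells in DMSO and 100% = ciliumless bld1 mutant cells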
[11] = blockers of RIG-like receptor reporter activation – cell-based, Sendai virus stimulus, luciferase, 10K MLSCN set, TLR/RLR signaling modifier project, primary screen (AID 602276;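 active = inhibition at or above 50% at 10 µM; inactive = inhibition below 50%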;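 note: firefly luciferase from ISG56 promoter only with Renilla not read in this screen; 0% = Sendai virus plus DMSO and 100% = medium plus DMSO without virus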); details: HEK293 RL24 IRF3 luciferase reporter, at 10 µM, stronger effect = higher value
[12] = TLR3 IRF3 reporter activation blockers – cell-based, poly I:C stimulus, luciferase, 10K MLSCN set, primary screen (AID 602277;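 active = inhibition of the reporter signal at or above 50%; inactive = inhibition below 50%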); details: HEK293-TLR3 RL24 IRF3 luciferase reporter, at 10 µM, stronger effect = higher value
[13] = measured here: cell density z-score
[14] = measured here: nuclear c-Myc green intensity z-score
[15] = measured here: nuclear pErk red intensity z-score, stronger effect = higher value

Sequence of Dual specificity protein phosphatase 6 (Homo sapiens) (Q16828 whole entry, looked up): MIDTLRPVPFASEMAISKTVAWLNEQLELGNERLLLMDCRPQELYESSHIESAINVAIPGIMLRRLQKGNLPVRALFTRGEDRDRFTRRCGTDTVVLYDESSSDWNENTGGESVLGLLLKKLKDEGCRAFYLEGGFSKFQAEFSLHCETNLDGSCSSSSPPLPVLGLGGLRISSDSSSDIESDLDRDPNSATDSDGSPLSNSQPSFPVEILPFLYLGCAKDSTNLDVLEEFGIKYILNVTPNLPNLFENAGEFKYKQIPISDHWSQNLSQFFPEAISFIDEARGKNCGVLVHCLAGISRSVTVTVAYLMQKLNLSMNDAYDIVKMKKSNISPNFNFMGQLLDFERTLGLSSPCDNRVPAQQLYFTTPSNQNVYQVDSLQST
Sequence of Voltage-gated potassium channel subunit beta-2 (Rattus norvegicus) (P62483 whole entry, looked up): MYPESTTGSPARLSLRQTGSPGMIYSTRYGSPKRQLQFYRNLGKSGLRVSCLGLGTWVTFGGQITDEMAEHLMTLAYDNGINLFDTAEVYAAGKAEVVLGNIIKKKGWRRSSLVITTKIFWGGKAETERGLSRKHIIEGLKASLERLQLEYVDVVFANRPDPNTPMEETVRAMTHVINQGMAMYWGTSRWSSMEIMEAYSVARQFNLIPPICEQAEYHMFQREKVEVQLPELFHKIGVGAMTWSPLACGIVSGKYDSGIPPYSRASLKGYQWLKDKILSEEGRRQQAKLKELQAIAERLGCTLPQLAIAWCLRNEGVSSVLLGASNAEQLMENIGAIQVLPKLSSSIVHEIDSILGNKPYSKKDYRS
Sequence of Alpha-2C adrenergic receptor (Homo sapiens) (P18825 whole entry, looked up): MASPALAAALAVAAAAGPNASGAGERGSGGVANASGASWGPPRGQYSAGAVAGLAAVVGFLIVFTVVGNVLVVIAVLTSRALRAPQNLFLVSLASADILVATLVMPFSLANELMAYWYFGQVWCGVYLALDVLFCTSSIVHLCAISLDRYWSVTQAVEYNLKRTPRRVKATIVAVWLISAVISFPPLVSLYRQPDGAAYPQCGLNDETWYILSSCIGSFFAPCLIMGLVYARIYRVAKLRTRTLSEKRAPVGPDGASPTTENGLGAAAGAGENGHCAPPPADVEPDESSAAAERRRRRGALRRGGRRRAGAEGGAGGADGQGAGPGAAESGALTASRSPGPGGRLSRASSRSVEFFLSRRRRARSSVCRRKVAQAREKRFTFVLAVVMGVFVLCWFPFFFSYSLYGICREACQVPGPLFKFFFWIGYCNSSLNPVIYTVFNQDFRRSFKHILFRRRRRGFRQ

Row | Structure (SMILES) | cell count [1] | inhibition [1] | inhibition of aggregation [2] | nuclei count [2] [%] | inhibition [3] | nuclei count [3] [%] | z-score [4, 13] | z-score [4, 14] | z-score [4, 15] | inhibition [5] | fluorescence slope [6] | NADPH fluorescence slope [7] | slope [8] | outcome [9] | inhibition [10] | inhibition [11] | inhibition [12]
1 | CN(C)CCCN1c2ccccc2CCc2ccc(Cl)cc21 | 621 | -7.8% (inactive) | -25.6% (inactive) | 113 | -129% (inactive) | 124 | -0.576 | 1.08 | 1.97 | 7.39% (inactive) | -0.41 (inactive) | 3.7e-05 (inactive) | 0.00326 (inactive) | active; weak signal in gallbladder and intestine | 16.7% (inactive) and 70.6% (active) | 14.9% (inactive) | 13.5% (inactive)
2 | CCOC(=O)N1CCC(=C2c3ccc(Cl)cc3CCc3cccnc32)CC1 | 695 | -7.4% (inactive) | -15% (inactive) | 106 | -79.3% (inactive) | 132 | 1.11 | 0.137 | -0.637 | 27.1% (inactive) | -0.512 (inactive) | -3.2e-05 (inactive) | 0.00337 (inactive) | inactive; toxic | -6.14% (inactive) and -3.57% (inactive) | -15.2% (inactive) | -34% (inactive)
3 | COC(=O)c1ccc(C2NC(C(=O)O)CS2)cc1 (stereo not given) | 652 | -14.6% (inactive) | 3.9% (inactive) | 107 | -8.7% (inactive) | 139 | -0.228 | -1.99 | -1.57 | -9.66% (inactive) | -0.4 (inactive) | -2.2e-05 (inactive) | 0.00581 (inactive) | inactive | 5.15% (inactive) | 14.2% (inactive) | 18.9% (inactive)
4 | CCOC(=O)c1c(C)n(C)c2ccc(O)c(S(=O)(=O)c3ccccc3)c12 | 278 | -3.6% (inactive) | -0.2% (inactive) | 103 | -19.6% (inactive) | 109 | -0.746 | 0.777 | 1.13 | -8.76% (inactive) | -0.458 (inactive) | -0.000154 (inactive) | 0.00656 (inactive) | inactive | -15.5% (inactive) | 21.8% (inactive) | 27% (inactive)
5 | O=C(CCCN1CC=C(n2c(=O)[nH]c3ccccc32)CC1)c1ccc(F)cc1 | 658 | -2.1% (inactive) | -8.1% (inactive) | 105 | -156% (inactive) | 128 | -0.186 | 0.167 | 0.602 | 19.2% (inactive) | -0.516 (inactive) | -7.4e-05 (inactive) | 0.00484 (inactive) | inactive | 5.84% (inactive) | -12.2% (inactive) | -37.3% (inactive)
6 | COc1ccc(NS(=O)(=O)c2ccc(N)cc2)nn1 | 634 | -10.4% (inactive) | -19.4% (inactive) | 99.2 | -67.7% (inactive) | 114 | -2.14 | -1.5 | 2.96 | 3.45% (inactive) | -0.412 (inactive) | 5.7e-06 (inactive) | 0.00455 (inactive) | inactive | 15% (inactive) | 15.8% (inactive) | 27.8% (inactive)
7 | c1cncc(-c2nnc3sc(-c4ccco4)nn23)c1 | 535 | 0.4% (inactive) | 3.4% (inactive) | 94.2 | -81.8% (inactive) | 105 | 0.315 | -1.33 | 1.09 | -2.47% (inactive) | -0.476 (inactive) | -8.1e-06 (inactive) | 0.00677 (inactive) | inactive | 1.41% (inactive) | 13.2% (inactive) | -2.28% (inactive)
8 | CCCCC(=O)O[C@]1(C(=O)CO)CC[C@H]2[C@@H]3CCC4=CC(=O)CC[C@]4(C)[C@H]3[C@@H](O)C[C@@]21C | 559 | -9.3% (inactive) | -2.8% (inactive) | 44.6 | -73.8% (inactive) | 120 | -0.284 | -0.0177 | 0.0777 | -0.493% (inactive) | -0.554 (inactive) | -4.6e-05 (inactive) | 0.00469 (inactive) | inactive | 15.5% (inactive) | -1.27% (inactive) | 57.4% (active)
9 | OC[C@H]1O[C@@H](n2cnc3c(Nc4ccccc4)ncnc32)[C@H](O)[C@@H]1O | 606 | -3.3% (inactive) | 17.1% (inactive) | 104 | -19.9% (inactive) | 107 | 1.07 | -1.93 | -0.432 | -0.828% (inactive) | -0.459 (inactive) | -4.6e-05 (inactive) | 0.00784 (inactive) | inactive | -14.4% (inactive) | -32.6% (inactive) | -55.1% (inactive)
10 | Cc1cc(C)n(-c2nnc(C)n2/N=C/c2ccccc2F)n1 | 592 | -10% (inactive) | -14.2% (inactive) | 107 | -75.7% (inactive) | 153 | 0.554 | 1.09 | -0.737 | 9.82% (inactive) | -0.53 (inactive) | -4.2e-05 (inactive) | 0.00446 (inactive) | inactive | 5.75% (inactive) | 13.6% (inactive) | 22% (inactive)
11 | Cc1ccc(S(=O)(=O)NCC(=O)OCN2C(=O)c3ccccc3C2=O)cc1 | 416 | -4.7% (inactive) | -19.8% (inactive) | 85.7 | -23.1% (inactive) | 93.4 | -0.341 | -0.796 | 0.197 | 7.93% (inactive) | -0.574 (inactive) | 4e-05 (inactive) | 0.00572 (inactive) | inactive | 45.3% (inactive) | 11.3% (inactive) | -3.4% (inactive)
12 | CN1CCCN=C1COC(=O)C(O)(c1ccccc1)C1CCCCC1 (stereo not given) | 703 | -0.1% (inactive) | 15.9% (inactive) | 107 | -113% (inactive) | 127 | -0.149 | -0.804 | 0.222 | 3.45% (inactive) | -0.497 (inactive) | -1.3e-05 (inactive) | 0.00478 (inactive) | inactive | -8.88% (inactive) | 19.2% (inactive) | 50.5% (active)
13 | CC(C)CCNC(=O)[C@H](CC(C)C)NC(=O)[C@H]1O[C@@H]1C(=O)O | 625 | -6.9% (inactive) | 11.7% (inactive) | 98.3 | -39.7% (inactive) | 134 | 0.0708 | 0.541 | 0.76 | 9.37% (inactive) | -0.496 (inactive) | -1.1e-05 (inactive) | 0.00458 (inactive) | inactive | 10.6% (inactive) | 10.1% (inactive) | 34.8% (inactive)
14 | N[C@@H](Cc1ccc(O)c(I)c1)C(=O)O | 525 | 0.1% (inactive) | 1.7% (inactive) | 92.3 | -11.6% (inactive) | 110 | -0.528 | -0.732 | -0.19 | -4.44% (inactive) | -0.463 (inactive) | 3e-05 (inactive) | 0.00503 (inactive) | inactive | 0.129% (inactive) and -19.2% (inactive) | 9.28% (inactive) | 24.3% (inactive)
15 | Cc1ccc(-n2nc3cc(Cl)c(NC(=O)c4ccco4)cc3n2)cc1 | 566 | -2.6% (inactive) | -7.2% (inactive) | 112 | -52% (inactive) | 137 | -0.552 | 1.17 | -0.609 | -0.674% (inactive) | -0.459 (inactive) | -5.2e-05 (inactive) | 0.00706 (inactive) | inactive | 6.11% (inactive) | -16.5% (inactive) | -49.9% (inactive)
16 | CCCCN1C[C@H](O)[C@@H](O)[C@H](O)[C@H]1CO | 594 | -9.5% (inactive) | -4.6% (inactive) | 109 | -34.3% (inactive) | 129 | 0.947 | -0.313 | 0.0804 | 15.3% (inactive) | -0.473 (inactive) | 1.5e-05 (inactive) | 0.00474 (inactive) | inactive | 22.3% (inactive) | 14% (inactive) | 19.6% (inactive)
17 | CC(=O)[C@@]1(O)CC[C@H]2[C@@H]3CCC4=CC(=O)CC[C@]4(C)[C@H]3[C@@H](O)C[C@@]21C | 623 | 0.5% (inactive) | 16.3% (inactive) | 83 | -142% (inactive) | 140 | -0.503 | -0.682 | 0.228 | -4.44% (inactive) | -0.495 (inactive) | -5.2e-05 (inactive) | 0.00465 (inactive) | inactive | -7.94% (inactive) | 8.03% (inactive) | 38.5% (inactive)
18 | c1cc2c(cc1C1=Nn3c(nnc3C3CCCCC3)SC1)OCO2 | 636 | -0.8% (inactive) | 5.8% (inactive) | 31.9 | -52.3% (inactive) | 113 | -0.24 | 0.613 | -0.0709 | -6.06% (inactive) | -0.481 (inactive) | -8.1e-05 (inactive) | 0.00571 (inactive) | inactive | -5.58% (inactive) | 25.1% (inactive) | 31% (inactive)
19 | CC1CNCCN1S(=O)(=O)c1cccc2cnccc12 (stereo not given) | 695 | -8.2% (inactive) | 13% (inactive) | 109 | -58.8% (inactive) | 129 | -0.528 | 0.0835 | -0.173 | 15.3% (inactive) | -0.449 (inactive) | -4.6e-05 (inactive) | 0.00348 (inactive) | inactive | 0.228% (inactive) and 8.92% (inactive) and 17.2% (inactive) | 15.5% (inactive) | 43% (inactive)
20 | COc1ccc(/C=C/C(=O)Nc2ccccc2C(=O)O)cc1OC | 476 | -4.9% (inactive) | -20.4% (inactive) | 103 | -112% (inactive) | 128 | 0.437 | -0.319 | -0.448 | 15.3% (inactive) | -0.492 (inactive) | -8.1e-05 (inactive) | 0.0062 (inactive) | inactive | 3.58% (inactive) and -6.51% (inactive) | 16.4% (inactive) | 23.3% (inactive)
